Experimental data published in PubChem BioAssay (NCI).
Compounds without any hit were thinned out: in the full panel of roughly 83,000, 20% have a hit.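 Cell lines were cultured in 96-well plates, exposed to a single compound concentration, and assessed for percent growth 48 hours later.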 Calls of active or inactive are those of the source. Rule for the calls: active = growth percent below 10; inactive = the rest.

Legend:
Assay in all cases: NCI-60 one-dose screen, 48 h (100 = growth as untreated, 0 = no growth, -100 = all killed)
Conditions in all cases: 10 µM unless noted
NCI-H23 lung = system: NCI-H23 lung
NCI-H226 lung = system: NCI-H226 lung
NCI-H322M lung = system: NCI-H322M lung
HOP-62 NSCLC = system: HOP-62 NSCLC
NCI-H460 lung = system: NCI-H460 lung
HOP-92 NSCLC = system: HOP-92 NSCLC
NCI-H522 lung = system: NCI-H522 lung
A549/ATCC NSCLC = system: A549/ATCC NSCLC
786-0 renal = system: 786-0 renal
COLO 205 colon = system: COLO 205 colon

Measured: growth

COC(=O)[C@]12CCC(C)(C)C[C@H]1[C@H]1C(=O)C[C@@H]3[C@@]4(C)C[C@@]5(CC(C)(C)[C@@H]4CC[C@@]3(C)[C@]1(C)CC2)OO[C@@](C)(C(F)(F)F)O5
inactive: NCI-H23 lung 89% | NCI-H226 lung 86.5% | NCI-H322M lung 109% | HOP-62 NSCLC 100% | NCI-H460 lung 101% | HOP-92 NSCLC 98.8% | NCI-H522 lung 76.7% | A549/ATCC NSCLC 98% | 786-0 renal 97.8% | COLO 205 colon 134%

Nc1c(F)cc(-c2nc3cc(F)ccc3[se]2)cc1F
active: NCI-H226 lung -11.3%
inactive: NCI-H23 lung 49.4% | NCI-H322M lung 70.8% | HOP-62 NSCLC 58.9% | NCI-H460 lung 14.5% | HOP-92 NSCLC 74.8% | NCI-H522 lung 84.8% | A549/ATCC NSCLC 46.5% | 786-0 renal 104% | COLO 205 colon 13.4%

CC(=O)C(c1c(O)c2ccccc2oc1=O)c1cc(=O)oc2c1ccc1ccccc12 (stereo not given)
inactive: NCI-H23 lung 100% | NCI-H226 lung 90.7% | NCI-H322M lung 106% | HOP-62 NSCLC 90.9% | NCI-H460 lung 102% | HOP-92 NSCLC 65.4% | NCI-H522 lung 96.2% | A549/ATCC NSCLC 97% | 786-0 renal 96.3% | COLO 205 colon 112%

COP(=O)(OC)C(O)c1ccc(Cl)cc1 (stereo not given)
inactive: NCI-H23 lung 98.8% | NCI-H226 lung 102% | NCI-H322M lung 84.2% | HOP-62 NSCLC 104% | NCI-H460 lung 103% | HOP-92 NSCLC 98.1% | NCI-H522 lung 89.1% | A549/ATCC NSCLC 98.3% | 786-0 renal 101% | COLO 205 colon 102%

CC[C@H](C)[C@@H]1OC(=O)C(C)(C)[C@H](O)[C@H](Cc2ccccc2)OC(=O)[C@H](C(C)C)OC(=O)[C@@H](NC(=O)c2cccc(NC=O)c2O)[C@@H](C)OC1=O
inactive: NCI-H23 lung 36.4% | NCI-H226 lung 51.2% | NCI-H322M lung 78.9% | HOP-62 NSCLC 45% | NCI-H460 lung 19% | HOP-92 NSCLC 68% | NCI-H522 lung 38.9% | A549/ATCC NSCLC 49.5% | 786-0 renal 64.5% | COLO 205 colon 43.6%

C#C[C@]1(OC(=O)CCCCCC)CC[C@H]2[C@@H]3CCC4=CC(=O)CC[C@@H]4[C@H]3CC[C@@]21C
inactive: NCI-H23 lung 19% | NCI-H226 lung 54.8% | NCI-H322M lung 49.5% | HOP-62 NSCLC 35.5% | NCI-H460 lung 21.2% | HOP-92 NSCLC 58.6% | NCI-H522 lung 20.5% | A549/ATCC NSCLC 46.1% | 786-0 renal 56.5% | COLO 205 colon 29.3%

COC(=O)[C@@H](C)C[C@H](Cc1ccccc1)NC(=O)c1csc([C@@H](C[C@H](C(C)C)N(C)C(=O)[C@@H](NC(=O)CN(C)C)C2CC2)OC(C)=O)n1
active: NCI-H522 lung -44.7% | COLO 205 colon -72.8%
inactive: NCI-H23 lung 25% | NCI-H226 lung 19.1% | NCI-H322M lung 47.7% | HOP-62 NSCLC 19.1% | NCI-H460 lung 10.3% | HOP-92 NSCLC 26.4% | A549/ATCC NSCLC 13.5% | 786-0 renal 21%

COC(=O)[C@@H](C)C[C@H](Cc1ccc(F)cc1)NC(=O)c1csc([C@@H](C[C@H](C(C)C)N(C)C(=O)[C@@H](NC(=O)[C@H]2CCCCN2C)C(C)C)OC(C)=O)n1
active: HOP-62 NSCLC 6.77% | NCI-H460 lung 6.06% | NCI-H522 lung -13.9% | COLO 205 colon -68.8%
inactive: NCI-H23 lung 35.2% | NCI-H226 lung 27.3% | NCI-H322M lung 38% | HOP-92 NSCLC 26.7% | A549/ATCC NSCLC 16.6% | 786-0 renal 13.2%

CN(C)C(=O)Oc1ccccc1-c1ccccc1
inactive: NCI-H23 lung 102% | NCI-H226 lung 96.4% | NCI-H322M lung 111% | HOP-62 NSCLC 98.6% | NCI-H460 lung 109% | HOP-92 NSCLC 95.7% | NCI-H522 lung 101% | A549/ATCC NSCLC 87.7% | 786-0 renal 106% | COLO 205 colon 103%

N#C[Se]CCN1C(=O)c2ccccc2C1=O
inactive: NCI-H23 lung 39.4% | NCI-H226 lung 36.3% | NCI-H322M lung 24.4% | HOP-62 NSCLC 26.4% | NCI-H460 lung 15.8% | NCI-H522 lung 20.2% | A549/ATCC NSCLC 30.6% | 786-0 renal 52% | COLO 205 colon 61.6%
active: HOP-92 NSCLC -3.49%

Cn1cccc1C1CC(=O)N(CCC[Se]C#N)C1=O (stereo not given)
inactive: NCI-H322M lung 11.1% | NCI-H522 lung 23.5% | COLO 205 colon 70.1%
active: NCI-H23 lung -25.4% | NCI-H226 lung -46.1% | HOP-62 NSCLC -75.7% | NCI-H460 lung -0.959% | HOP-92 NSCLC -40.8% | A549/ATCC NSCLC -38.6% | 786-0 renal -73.2%

CCCCN(CCCC)P(=O)(Oc1ccccc1)Oc1ccccc1
inactive: NCI-H23 lung 53.7% | NCI-H226 lung 73.9% | NCI-H322M lung 85.1% | HOP-62 NSCLC 85.8% | NCI-H460 lung 59.9% | HOP-92 NSCLC 48.3% | NCI-H522 lung 37.9% | A549/ATCC NSCLC 49% | 786-0 renal 75% | COLO 205 colon 75.2%

ClCCN(CCCl)c1ccc(/C=N\N=C\c2ccc(N(CCCl)CCCl)cc2)cc1
inactive: NCI-H23 lung 62% | NCI-H226 lung 28.9% | NCI-H322M lung 74.2% | HOP-62 NSCLC 39.1% | NCI-H460 lung 14.7% | HOP-92 NSCLC 76.7% | NCI-H522 lung 11.1% | A549/ATCC NSCLC 13.6% | 786-0 renal 31.7% | COLO 205 colon 37.4%

CC1=C(CCCNS(C)(=O)=O)C2=C(C)C3(CC3)[C@@](C)(O)C(=O)C2=C1
active: NCI-H23 lung -35.1% | NCI-H226 lung -44% | NCI-H322M lung -3.8% | HOP-62 NSCLC -20.5% | NCI-H460 lung 1% | HOP-92 NSCLC -25.7% | NCI-H522 lung 6.89% | A549/ATCC NSCLC 2.7% | 786-0 renal -17.6% | COLO 205 colon -61%

COC(=O)[C@H](Cc1ccccc1)NNC(=O)c1csc([C@@H](C[C@H](C(C)C)N(C)C(=O)[C@@H](NC(=O)[C@H]2CCCCN2C)C2CC2)OC(C)=O)n1
active: HOP-62 NSCLC 8.12% | NCI-H460 lung 3.02% | HOP-92 NSCLC 3.84% | NCI-H522 lung -19.2% | COLO 205 colon -60.3%
inactive: NCI-H23 lung 29.2% | NCI-H226 lung 36.5% | NCI-H322M lung 46.7% | A549/ATCC NSCLC 15.3% | 786-0 renal 11.9%

COc1ccc(O)c(CNC(=O)CN2CCCC2=O)c1
inactive: NCI-H23 lung 103% | NCI-H226 lung 99.4% | NCI-H322M lung 95.6% | HOP-62 NSCLC 97.1% | NCI-H460 lung 97.5% | HOP-92 NSCLC 86.1% | NCI-H522 lung 101% | A549/ATCC NSCLC 105% | 786-0 renal 105% | COLO 205 colon 100%

[Cl][Hg][n]1c(-c2ccco2)nc2ccccc21
inactive: NCI-H23 lung 99% | NCI-H226 lung 97.5% | NCI-H322M lung 98.8% | HOP-62 NSCLC 115% | NCI-H460 lung 96.4% | HOP-92 NSCLC 116% | NCI-H522 lung 85.7% | A549/ATCC NSCLC 100% | 786-0 renal 107% | COLO 205 colon 121%

CCCCCCCC[N+](C)(CCCCCCCC)CCCCCCCC
active: NCI-H23 lung -97% | NCI-H226 lung -86.2% | NCI-H322M lung -100% | HOP-62 NSCLC -92.2% | NCI-H460 lung -100% | HOP-92 NSCLC -70% | NCI-H522 lung -99.9% | A549/ATCC NSCLC -100% | 786-0 renal -95.7% | COLO 205 colon -60.7%

O=[N+]([O-])c1cnc[nH]1
inactive: NCI-H23 lung 103% | NCI-H226 lung 105% | NCI-H322M lung 121% | HOP-62 NSCLC 106% | NCI-H460 lung 108% | HOP-92 NSCLC 93.7% | NCI-H522 lung 106% | A549/ATCC NSCLC 103% | 786-0 renal 112% | COLO 205 colon 119%

COc1ccc(-n2c(C)nc3cc(OC)c(OC)cc3c2=O)cc1OC
inactive: NCI-H23 lung 101% | NCI-H226 lung 99.1% | NCI-H322M lung 97% | HOP-62 NSCLC 102% | NCI-H460 lung 106% | HOP-92 NSCLC 103% | NCI-H522 lung 101% | A549/ATCC NSCLC 98% | 786-0 renal 102% | COLO 205 colon 99.5%

CC12CCC3C(C=CC4=C(N)C(=O)CCC43C)C1CCC2=O (stereo not given)
inactive: NCI-H23 lung 74.1% | NCI-H226 lung 96.3% | NCI-H322M lung 88.4% | HOP-62 NSCLC 112% | NCI-H460 lung 83.8% | HOP-92 NSCLC 61.9% | NCI-H522 lung 76.6% | A549/ATCC NSCLC 103% | 786-0 renal 89.3% | COLO 205 colon 121%

CC(C)COC(C[N+](=O)[O-])C(Cl)(Cl)Cl (stereo not given)
inactive: NCI-H23 lung 105% | NCI-H226 lung 107% | NCI-H322M lung 106% | HOP-62 NSCLC 111% | NCI-H460 lung 108% | HOP-92 NSCLC 102% | NCI-H522 lung 98.6% | A549/ATCC NSCLC 98.1% | 786-0 renal 112% | COLO 205 colon 102%

CCC(CC)CC1(C)CC2(C)CCOC2OO1 (stereo not given)
inactive: NCI-H23 lung 102% | NCI-H226 lung 99% | NCI-H322M lung 109% | HOP-62 NSCLC 97.9% | NCI-H460 lung 108% | HOP-92 NSCLC 96.2% | NCI-H522 lung 90.9% | A549/ATCC NSCLC 98.9% | 786-0 renal 101% | COLO 205 colon 118%

CC1(C)C(C(=O)c2cn(CCCCF)c3ccccc23)C1(C)C
inactive: NCI-H23 lung 85.4% | NCI-H226 lung 82.1% | NCI-H322M lung 112% | HOP-62 NSCLC 92.9% | NCI-H460 lung 103% | HOP-92 NSCLC 98% | NCI-H522 lung 56.9% | A549/ATCC NSCLC 78.5% | 786-0 renal 99.3% | COLO 205 colon 99.5%

CCCCCCCCCCCCCCCCCC1OC[C@@H](COC(=O)O[C@@H](C(=O)O[C@H]2C[C@@]3(O)[C@@H](OC(=O)c4ccccc4)[C@@H]4[C@]5(OC(C)=O)CO[C@@H]5C[C@H](O)[C@@]4(C)C(=O)[C@H](OC(C)=O)C(=C2C)C3(C)C)[C@@H](NC(=O)c2ccccc2)c2ccccc2)O1 (stereo not given in full)
inactive: NCI-H23 lung 54.2% | NCI-H226 lung 83.4% | NCI-H322M lung 55.7% | HOP-62 NSCLC 68.4% | NCI-H460 lung 20.4% | HOP-92 NSCLC 66.4% | NCI-H522 lung 57.6% | A549/ATCC NSCLC 47.5% | 786-0 renal 90.6% | COLO 205 colon 13.1%

O=C(CC1(O)C(=O)N(Cc2ccccc2)c2ccc(F)cc21)c1ccc(C(=O)NCC2CCC3(CC2)OOC2(CCCCC2)OO3)cc1 (stereo not given)
active: NCI-H23 lung -70.8% | NCI-H226 lung -43.2% | HOP-62 NSCLC -56.6% | NCI-H460 lung -51.8% | HOP-92 NSCLC -71.8% | NCI-H522 lung -43.1% | A549/ATCC NSCLC -52.4% | 786-0 renal -67% | COLO 205 colon -63.3%
inactive: NCI-H322M lung 50.1%
